These results are taken from PubChem BioAssay.

Molecules are shown by their SMILES. Records with an inconclusive call do not appear. For part of these data: Entries with a potency or affinity are not part of this list. The source made the active and inactive calls. Unless noted, no rule for the calls is given here.

The target in assay [1] is ATP-dependent translocase ABCB1 (Homo sapiens) (UniProt P08183). The assay is described as follows: MDR1 (ABCB1) efflux transporter inhibition, cell-based (AID 377; in the data active = fluorescence slope change above about 50%). As to conditions: MDR1-expressing cells, fluorescent substrate accumulation slope; stronger effect = higher value; concentration not given here.
Chain of ATP-dependent translocase ABCB1 (Homo sapiens) (P08183 whole entry, looked up): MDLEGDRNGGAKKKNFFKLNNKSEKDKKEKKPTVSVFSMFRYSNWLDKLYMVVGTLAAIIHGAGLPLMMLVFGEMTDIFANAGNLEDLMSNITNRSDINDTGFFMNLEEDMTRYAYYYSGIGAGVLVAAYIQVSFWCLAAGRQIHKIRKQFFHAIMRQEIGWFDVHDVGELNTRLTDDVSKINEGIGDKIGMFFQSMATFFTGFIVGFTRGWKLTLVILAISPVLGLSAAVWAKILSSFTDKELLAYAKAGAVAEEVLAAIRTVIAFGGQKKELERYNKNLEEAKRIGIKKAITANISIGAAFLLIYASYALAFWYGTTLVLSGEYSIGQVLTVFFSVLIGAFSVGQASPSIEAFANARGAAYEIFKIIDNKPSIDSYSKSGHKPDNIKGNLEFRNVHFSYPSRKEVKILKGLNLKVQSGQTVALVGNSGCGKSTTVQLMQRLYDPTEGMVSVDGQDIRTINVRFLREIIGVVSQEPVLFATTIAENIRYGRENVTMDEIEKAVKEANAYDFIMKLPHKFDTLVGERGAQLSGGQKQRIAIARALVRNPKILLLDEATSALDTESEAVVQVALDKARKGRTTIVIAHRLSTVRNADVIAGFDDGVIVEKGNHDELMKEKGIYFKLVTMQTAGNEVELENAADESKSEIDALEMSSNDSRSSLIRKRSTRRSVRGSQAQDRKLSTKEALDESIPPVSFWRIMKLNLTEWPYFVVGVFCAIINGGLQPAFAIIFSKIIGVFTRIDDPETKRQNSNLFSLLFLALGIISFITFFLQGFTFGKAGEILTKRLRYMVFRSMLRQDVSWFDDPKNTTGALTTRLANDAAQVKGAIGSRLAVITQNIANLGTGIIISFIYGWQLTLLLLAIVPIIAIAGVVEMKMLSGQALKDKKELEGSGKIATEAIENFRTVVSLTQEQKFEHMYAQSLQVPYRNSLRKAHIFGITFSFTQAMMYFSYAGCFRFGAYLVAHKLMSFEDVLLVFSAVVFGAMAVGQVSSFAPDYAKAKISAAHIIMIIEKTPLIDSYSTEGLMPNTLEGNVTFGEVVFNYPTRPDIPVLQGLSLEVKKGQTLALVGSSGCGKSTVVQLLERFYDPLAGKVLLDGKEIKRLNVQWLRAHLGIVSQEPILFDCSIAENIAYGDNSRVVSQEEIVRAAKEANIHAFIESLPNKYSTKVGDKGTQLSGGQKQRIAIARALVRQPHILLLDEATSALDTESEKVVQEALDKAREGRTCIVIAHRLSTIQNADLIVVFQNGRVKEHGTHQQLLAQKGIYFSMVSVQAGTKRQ
A short description of assay [2]: polyglutamine-triggered caspase-3 activation inhibitors, cell-based (AID 1583). The following applies: polyglutamine-induced caspase-3 activation, cell assay; stronger effect = higher value;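 tested at 10 µM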.
A short description of assay [3]: rescue of polyQ-huntingtin neuronal dysfunction in worms, whole organism, C. elegans mechanosensory neurons, N-terminal huntingtin (AID 1599). As to conditions: touch response, stronger effect = higher value.
The nature of assay [4]: enhancers of glutamate uptake in motor neurons, MN-1 cell line (AID 1612).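 Also: tested at 1 µM final; 0% = mean of DMSO vehicle wells on each plate; positive means more glutamate uptake than control and negative means less.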 The following applies: MN-1 motor neuron cells, stronger effect = higher value.
Assay [5] is described as follows: reducers of polyQ inclusions in PC12 cells, cell-based, NGF-treated PC12, GFPQ80 (AID 1614).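 Also: lower means fewer inclusions and 0 means no inclusions at all.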 As to conditions: PC12 NGF-treated GFP-polyQ80 inclusion reduction.
Assay [6] in a line: suppressors of polyglutamine aggregation in yeast, 75Q-TubH (AID 1616). The following applies: S. cerevisiae 75Q-TubH polyglutamine aggregation suppression; stronger effect = higher value.
Assay [7] can be described thus: circadian clock period modulators, cell-based, LOPAC library, luminescence reporter (AID 2774).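 Also: values are relative to mean of DMSO wells on each plate.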 As to conditions: circadian reporter cells, at 7 µM, actives lie on both sides.
The nature of assay [8]: hESC survival regulators, cell-based (AID 493140).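 Also: cells exposed to compounds for four days before counting.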 As to conditions: human embryonic stem cell survival screen; stronger effect = higher value.
In assay [9] the test system is Hepatitis C virus NS3 helicase. The assay is described as follows: HCV NS3 helicase inhibitors, primary screen, biochemical, fluorescence polarization, LOPAC1280 library (AID 687035; in the data active = inhibition above about 37%). As to conditions: Purified HCV NS3 helicase, Cy5-dT15 ssDNA binding fluorescence polarization; stronger effect = higher value; concentration not given here. In general terms: Polarisation of emitted light reports the rotation of a fluorescent probe.

Assay [10] in a line: Cy5 fluorescence quenching or enhancement artefacts, artefact control for HCV NS3 helicase inhibitor project, biochemical, LOPAC1280 (AID 687037). As to conditions: Cy5-DNA-NS3h complex fluorescence interference counterscreen. (In general: A counterscreen serves to expose hits that act by an unwanted route or on another target.)
In assay [11] the test system is Aerobactin synthetase IucA (Klebsiella pneumoniae, hypervirulent). The experiment in a line: IucA enzyme inhibition, biochemical, LOPAC library, absorbance readout (AID 1346212).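 Also: 100% = no compound wells and 0% = no enzyme wells.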 The following applies: IucA enzyme assay, absorbance (OD) readout; stronger effect = lower value;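 tested at 8 µM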.
Assay [12] can be described thus: phospholipid biosynthesis inhibitors in animal cells, primary screen, cell-based, LOPAC library, screen 4 (AID 1347384). As to conditions: phospholipid biosynthesis inhibition screen, at 10 µM.

What is called inhibition is the relative decrease from the control value, in per cent. The term remaining activity denotes the signal under treatment as a percentage of the control signal. For `NC(=O)CN1CCCC1=O`, in assay [1], the fluorescence slope change is 61.1% (active). The inhibition in assay [2] was 13.3%; in [9], -4% (inactive). In assay [3], the rescue above control was -11. In addition, the glutamate uptake change in assay [4] is -1.66%. Moreover, the inclusion score in assay [5] amounted to 2. Besides, the aggregation suppression score in assay [6] came to 1.37. In [7], the period change is 0.015 h (inactive). The survival in assay [8] was 17.8 (inactive). Besides, the fluorescence ratio (interference) in assay [10] was 1 (inactive). For the same compound, the remaining activity in assay [11] is 110% (inactive). Further, the compound was classed as inactive in assay [12].
`CC(=O)[O][Hg][c]1ccccc1` showed a rescue above control in assay [3] of 0. In addition, the glutamate uptake change in [4] is -17.8%. Also, the aggregation suppression score in [6] was -0.131.
As for `NC(=O)c1cc([N+](=O)[O-])cc([N+](=O)[O-])c1`, the inhibition in assay [2] is -15.4%. Moreover, the rescue above control in assay [3] was -6.77. Besides, the glutamate uptake change in assay [4] is -3.86%. This compound came in with an inclusion score in assay [5] of 2. The compound also came in with an aggregation suppression score in assay [6] of 1.47.
Take `O=c1oc2ccccc2c(O)c1Cc1c(O)c2ccccc2oc1=O`: in assay [1], the fluorescence slope change is -7.2% (inactive). Moreover, in assay [2], the inhibition was found to be 3.41%. Further, the glutamate uptake change in assay [4] was -38%. The compound further showed an inclusion score in assay [5] of 1. In [6], the aggregation suppression score was found to be 1.26. Also, the survival in [8] was 4.42 (inactive).
Turning to `CNC(C)(C)Cc1ccccc1`, the fluorescence slope change in [1] is 29.7% (inactive). Further, the inhibition in assay [2] was -8.9%. The same compound came in with a rescue above control in assay [3] of -1.26. In assay [4], the glutamate uptake change stood at 3.05%. This compound also returned an inclusion score in assay [5] of 2. The aggregation suppression score in [6] was determined as 1.35. In addition, the survival in assay [8] was 4.83 (inactive).
Turning to `O=[N+]([O-])O[C@H]1CO[C@H]2[C@@H]1OC[C@H]2O[N+](=O)[O-]`, in [1], the fluorescence slope change was -12.8% (inactive). Moreover, the inhibition in assay [2] stood at 15%. The compound further had a rescue above control in [3] of -2.31. Moreover, in [4], the glutamate uptake change was -15.4%. Also, the inclusion score in assay [5] was determined as 1. For the same compound, the aggregation suppression score in assay [6] was 1.27. The survival in [8] was 6 (inactive).
For the compound `Cc1cccc(C)c1NC1=NCCCS1`, the fluorescence slope change in [1] was 18% (inactive). Besides, the values for the inhibition in assay [2] and in [9] were -1.23% and -2% (inactive), respectively. Besides, in assay [3], the rescue above control was -0.14. Besides, the glutamate uptake change in assay [4] is -9.68%. Further, in assay [5], the inclusion score worked out at 2. Also, the aggregation suppression score in assay [6] came to 1.27. Also, the period change in [7] was -0.19 h (inactive). The survival in assay [8] is 6.75 (inactive). In addition, the fluorescence ratio (interference) in assay [10] was 1 (inactive). The remaining activity in [11] is 121% (inactive). In addition, the outcome in [12] was inactive.
Take `CC(C)[N+](C)(CCC(C(N)=O)(c1ccccc1)c1ccccc1)C(C)C`: in assay [2], the inhibition turned out to be 22%. Besides, the rescue above control in assay [3] was -11.8. In assay [4], the glutamate uptake change came to 20%. The inclusion score in assay [5] is 1.5. In [6], this compound displayed an aggregation suppression score of 1.25. In assay [8], the survival was 6.08 (inactive).
Regarding `CC[n+]1c(-c2ccccc2)c2cc(N)ccc2c2ccc(N)cc21`, in assay [2], the inhibition was 24.8%. The compound also displayed a rescue above control in assay [3] of 0. Also, the glutamate uptake change in [4] came out at 5.78%. In addition, in [6], the aggregation suppression score amounted to 0.0827.
As for `CC(C)(C)NCC(O)c1cc(Cl)c(N)c(Cl)c1` (stereo not drawn), the fluorescence slope change in assay [1] is -2.7% (inactive). The inhibition in assay [2] was 5.01%. Besides, the rescue above control in [3] is -3.16. Also, the glutamate uptake change in assay [4] was -4.4%. Also, the inclusion score in assay [5] came to 2. Further, the aggregation suppression score in [6] worked out at 1.64. In addition, the survival in assay [8] was 11.5 (inactive).
Take `COc1ccccc1N1CCNCC1`: the period change in assay [7] was 0.075 h (inactive). The inhibition in [9] is -4% (inactive). In addition, the fluorescence ratio (interference) in [10] is 0.9 (inactive). Also, the remaining activity in [11] is 96.8% (inactive). The outcome in [12] was inactive.
For `Clc1ccc(CSC(Cn2ccnc2)c2ccc(Cl)cc2Cl)cc1` (stereo not drawn), the fluorescence slope change in assay [1] was 21.9% (inactive). Moreover, the inhibition in assay [2] stood at 16.4%. In [3], this compound had a rescue above control of 23. In [4], the glutamate uptake change turned out to be 6.86%. Moreover, the aggregation suppression score in [6] was 0.000314. In addition, the survival in assay [8] was 7.67 (inactive).
Turning to `NCCc1cc(O)c(O)cc1O`, the inhibition in [2] was found to be 18.9%. In [3], this compound showed a rescue above control of -4.94. Moreover, the glutamate uptake change in [4] was -13.1%. This compound also came in with an aggregation suppression score in [6] of 1.41.
Take `COc1ccc(Cc2nccc3cc(OC)c(OC)cc23)cc1OC`: in assay [1], the fluorescence slope change is 84.8% (active). In addition, the results for the inhibition in [2] and in [9] were 3.42% and -1% (inactive), respectively. Also, the rescue above control in [3] worked out at 14.9. Further, in [4], the glutamate uptake change was -13.9%. This compound yielded an inclusion score in assay [5] of 2. Besides, the aggregation suppression score in assay [6] was determined as 1.65. Also, the period change in assay [7] is -0.02 h (inactive). The survival in assay [8] was 5.5 (inactive). In assay [10], the fluorescence ratio (interference) is 1 (inactive). In addition, the remaining activity in assay [11] is 119% (inactive).
Take `NCC(CC(=O)O)c1ccc(Cl)cc1` (stereo not drawn): the fluorescence slope change in assay [1] is 76.7% (active). Moreover, the inhibition was -4.56% in [2] and -1% (inactive) in assay [9]. In addition, the rescue above control in assay [3] is 5.24. Also, the glutamate uptake change in assay [4] is -15.4%. Also, in assay [5], the inclusion score worked out at 2. The aggregation suppression score in assay [6] was 1.13. Also, the period change in assay [7] is 0.145 h (inactive). Besides, in assay [8], the survival was 9.17 (inactive). In addition, the fluorescence ratio (interference) in assay [10] was 0.9 (inactive). The compound was classed as inactive in [12].
For `Oc1ccc(Cl)cc1`, the inhibition in [2] is -57%. In [3], this compound gave a rescue above control of 0.9. Further, in [4], the glutamate uptake change was 4.5%. The compound also displayed an inclusion score in assay [5] of 2. The aggregation suppression score in assay [6] worked out at 0.223.
For `C=C(C)[C@H]1CN[C@H](C(=O)O)[C@H]1CC(=O)O`, in assay [7], the period change was 0.025 h (inactive). Further, the inhibition in assay [9] is -3% (inactive). For the same compound, the fluorescence ratio (interference) in assay [10] is 1 (inactive). In addition, the remaining activity in [11] was 119% (inactive). In [12], the call was inactive.
As for `COc1c2c(cc3c1OCO3)CCN(C)C2`, the fluorescence slope change in [1] was 4% (inactive). In addition, in assay [8], the survival is 4.08 (inactive).
On to `N[C@@H]1C[C@H]1c1ccccc1`, for which, in assay [8], the survival is 34.7 (inactive). The remaining activity in assay [11] was 95.5% (inactive).
Consider `C[C@@H]1O[C@@H](O[C@H]2C[C@@H](O)[C@]3(CO)[C@H]4[C@H](O)C[C@]5(C)[C@@H](C6=CC(=O)OC6)CC[C@]5(O)[C@@H]4CC[C@]3(O)C2)[C@H](O)[C@H](O)[C@H]1O`, for which the period change in [7] was -0.18 h (inactive). Also, in [8], the survival was 1.08 (inactive). Moreover, the inhibition in assay [9] was -4% (inactive). In addition, the fluorescence ratio (interference) in assay [10] was 1 (inactive). Besides, the remaining activity in assay [11] was 109% (inactive). In addition, the compound was classed as inactive in assay [12].
Take `Cc1cc(O)ccc1Cl`: the inhibition in assay [2] worked out at 17.2%. The rescue above control in assay [3] amounted to 2.39. For the same compound, the glutamate uptake change in assay [4] is -10.2%. In addition, in assay [5], the inclusion score worked out at 2. Further, in assay [6], the aggregation suppression score came to 0.639.
Regarding `c1ccc2c(c1)sc1ccccc12`, the inhibition in assay [2] was found to be 11%. Besides, the rescue above control in assay [3] is 18.8. Besides, the glutamate uptake change in assay [4] was -0.7%. In addition, in assay [6], the aggregation suppression score was 0.0947.
As to `C[C@H]1C(=O)O[C@@H]2CCN3CC=C(COC(=O)[C@](C)(O)[C@]1(C)O)[C@H]23`, the fluorescence slope change in assay [1] is 24.9% (inactive). For the same compound, the inhibition in [2] stood at 11.2%. The compound also registered a rescue above control in [3] of 10.3. Moreover, the glutamate uptake change in assay [4] was 4%. Besides, in assay [5], the inclusion score was determined as 2. Further, the aggregation suppression score in assay [6] is 1.12. For the same compound, the survival in [8] was 1.5 (inactive).
For `CC1=C2[C@H]3OC(=O)[C@@H](C)[C@@H]3CC[C@@]2(C)C=CC1=O`, the survival in [8] was 2.25 (inactive).
Consider `CC(=O)Nc1cc([As](=O)(O)O)ccc1O`, for which the inhibition in assay [2] was -3.61%. The compound further returned a rescue above control in assay [3] of -5.17. Besides, in [4], the glutamate uptake change was -5.59%. The compound also had an inclusion score in [5] of 2. Besides, the aggregation suppression score in [6] came to 1.35.
As for `CCCCCCCCC(=O)NCc1ccc(O)c(OC)c1`, the period change in [7] is 0.08 h (inactive).
For `CCCCCCCCCCCCCCCC[N+](C)(C)C`, in assay [2], the inhibition worked out at 66.5%. The compound also returned a rescue above control in assay [3] of 0. Also, the glutamate uptake change in [4] is -41.1%. Further, in assay [6], the aggregation suppression score is -0.0208.
